Calls of active or inactive are those of the source.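 The calls were made as follows, unless noted: active = inhibition above 20% together with a positive visual image hit; inconclusive = visual image hit but inhibition not above 20%; inactive = no visual image hit.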
Tests used:
[1] = inhibitors of TNFa-induced NFkB p65 translocation, primary screen, imaging, HUVEC, MLSMR starter and 10KST1 sets (AID 438); settings: HUVEC TNFa-induced p65 nuclear translocation; cell count: measured here: nuclei count (cytotoxicity indicator), at 2.08 µM; inhibition: at 2 µM, stronger effect = higher value, 0% TNFa-plus-vehicle, 100% no-TNFa wells;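 also: compound added about 3h40 before a 20 min TNFalpha stimulation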;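 as to inhibition: signal is the nuclear over cytoplasmic p65 intensity ratio per well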
[2] = inhibitors of mutant huntingtin aggregation, primary screen, imaging, exon1htt(103Q)mCFP cells, high-content imaging (AID 483;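 active = visual image review flags a hit and inhibition of aggregation exceeds 20%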;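 also: compound exposure lasted 3 days before fixation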;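 as to nuclei count: percent of the per-plate median nuclei count of sample wells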); settings: exon1htt(103Q)mCFP cell line, aggregate imaging, at 2 µM; inhibition of aggregation: stronger effect = higher value; nuclei count: measured here: cell count, toxicity
[3] = inhibitors of E-selectin induction by TNFa, primary screen, imaging, HUVEC, immunofluorescence, MLSMR starter and 10KST1 sets (AID 487;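 active = visually confirmed hit in the image check and inhibition above 20%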;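 as to inhibition: signal is fraction of cell area covered by stained E-selectin grains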;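 as to nuclei count: 100% = median nuclei count of all wells on the same plate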); settings: HUVEC TNFalpha-induced E-selectin immunofluorescence imaging, at 2 µM; inhibition: stronger effect = higher value; nuclei count: measured here: cell number, toxicity
[4] = target: Voltage-gated potassium channel subunit beta-2 (Rattus norvegicus) (UniProt P62483); assay: KvBeta enzyme negative modulators, primary screen, biochemical, NADPH fluorescence (AID 622;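 active = fluorescence slope higher than the sample average by over 3 SD, cut at about -0.22 in these data, passing the limit was not always enough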;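 also: slope of raw intensity against log time taken from 70 to 1610 s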); settings: recombinant KvBeta, 4-cyanobenzaldehyde reduction, at 10 µM, stronger effect = higher value
Sequence of Voltage-gated potassium channel subunit beta-2 (Rattus norvegicus) (P62483 whole entry, looked up): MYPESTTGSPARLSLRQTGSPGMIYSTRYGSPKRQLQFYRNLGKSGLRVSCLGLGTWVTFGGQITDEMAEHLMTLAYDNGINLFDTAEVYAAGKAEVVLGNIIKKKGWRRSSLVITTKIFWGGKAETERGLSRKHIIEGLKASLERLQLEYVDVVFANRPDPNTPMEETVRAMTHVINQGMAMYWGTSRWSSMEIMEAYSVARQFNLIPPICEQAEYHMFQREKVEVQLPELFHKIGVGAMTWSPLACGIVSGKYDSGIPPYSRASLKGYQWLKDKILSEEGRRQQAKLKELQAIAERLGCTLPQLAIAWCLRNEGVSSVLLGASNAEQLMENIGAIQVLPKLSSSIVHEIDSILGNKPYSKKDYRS

[5] = target: Voltage-gated potassium channel subunit beta-2 (Rattus norvegicus) (UniProt P62483); assay: KvBeta positive modulators, primary screen, biochemical, NADPH fluorescence (AID 623;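 active = NADPH fluorescence slope more negative than the mean of all samples by about 3 SD, 99.7% confidence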;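 also: fluorescence intensity change per second fitted from 20 to 320 s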); settings: Recombinant KvBeta, NADPH fluorescence decrease slope, 10 min; at 10 µM; stronger effect = lower value
[6] = target: Alpha-2C adrenergic receptor (Homo sapiens) (UniProt P18825); assay: modulators of alpha2C/GIRK thallium flux, primary screen, cell-based, HEK293 alpha2C/GIRK1/2 (AID 624;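 active = fluorescence slope after compound addition differing from the mean of all screened samples at 99.7% confidence, in either direction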;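 also: slope of fluorescence ratio to pre-addition baseline per second over 15 to 24 s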); settings: thallium flux BTC fluorescence, at 10 µM, actives lie on both sides
Sequence of Alpha-2C adrenergic receptor (Homo sapiens) (P18825 whole entry, looked up): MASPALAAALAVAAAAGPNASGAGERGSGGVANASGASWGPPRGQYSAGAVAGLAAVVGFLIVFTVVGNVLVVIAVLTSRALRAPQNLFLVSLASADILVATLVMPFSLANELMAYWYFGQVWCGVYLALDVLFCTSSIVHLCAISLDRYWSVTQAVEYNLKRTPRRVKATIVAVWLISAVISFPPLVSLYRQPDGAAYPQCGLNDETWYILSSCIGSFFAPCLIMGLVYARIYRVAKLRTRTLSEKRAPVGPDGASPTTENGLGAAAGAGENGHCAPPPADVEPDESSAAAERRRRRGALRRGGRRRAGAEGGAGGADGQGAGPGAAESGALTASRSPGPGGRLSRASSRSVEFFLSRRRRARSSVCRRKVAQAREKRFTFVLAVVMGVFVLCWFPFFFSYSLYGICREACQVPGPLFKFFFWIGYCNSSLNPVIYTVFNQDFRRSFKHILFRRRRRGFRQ

[7] = inhibitors of Sendai virus-induced IRF3 signaling, primary screen, TLR/RLR signaling modifier project, cell-based, Sendai virus stimulus, luciferase, 10K MLSCN set (AID 602276;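 active = inhibition at or above 50% at 10 µM; inactive = inhibition below 50%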;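 also: firefly luciferase from ISG56 promoter only with Renilla not read in this screen; 0% = Sendai virus plus DMSO and 100% = medium plus DMSO without virus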); settings: HEK293 RL24 IRF3 luciferase reporter, at 10 µM, stronger effect = higher value
[8] = inhibitors of poly I:C-induced TLR3 signaling, primary screen, cell-based, poly I:C stimulus, luciferase, 10K MLSCN set (AID 602277;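 active = inhibition of the reporter signal at or above 50%; inactive = inhibition below 50%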); settings: HEK293-TLR3 RL24 IRF3 luciferase reporter, at 10 µM, stronger effect = higher value

Compound | cell count [1] | inhibition [1] | inhibition of aggregation [2] | nuclei count [2] [%] | inhibition [3] | nuclei count [3] [%] | fluorescence slope [4] | NADPH fluorescence slope [5] | slope [6] | inhibition [7] | inhibition [8]
Cc1nn(-c2ccc(F)cc2)c2c1cc(C#N)c1nc3ccccc3n12 | 664 | 9.6% (inactive) | 29.9% (inactive) | 69.3 | 2.3% (inactive) | 102 | -0.000912 (active) | 1.1e-05 (inactive) | 0.00318 (inactive) | 9.91% (inactive) | 23.6% (inactive)
CCc1ccc(N2CC(C(=O)OCC(=O)NC3CCS(=O)(=O)C3)CC2=O)cc1 (centres undefined) | 260 | 21% (inactive) | 12% (inactive) | 85.2 | 6.8% (inactive) | 91.9 | -0.468 (inactive) | 7e-05 (inactive) | 0.00704 (inactive) | 0.238% (inactive) | 7.99% (inactive)
O=C(NCc1cccnc1)C1CCCN(S(=O)(=O)c2ccc(Cl)cc2)C1 (centres undefined) | 638 | -48% (inactive) | -4.5% (inactive) | 98 | -19.2% (inactive) | 104 | -0.601 (inactive) | -4.7e-05 (inactive) | 0.00732 (inactive) | -7.82% (inactive) | -2.22% (inactive)
CCCOc1cccc(C(=O)N(Cc2ccco2)C2CCS(=O)(=O)C2)c1 (centres undefined) | 378 | 1.7% (inactive) | -7.9% (inactive) | 100 | -94.2% (inactive) | 112 | -0.442 (inactive) | -3.3e-05 (inactive) | 0.00536 (inactive) | 2.23% (inactive) | -2.97% (inactive)
CCn1c(=O)c(=O)[nH]c2cc(C(=O)N3CCN(c4ccccc4F)CC3)ccc21 | 688 | -6.1% (inactive) | -40.8% (inactive) | 81.5 | -16.5% (inactive) | 110 | -0.594 (inactive) | -3e-05 (inactive) | 0.0083 (inactive) | 5.11% (inactive) | 6.91% (inactive)
CCOCCCNC(=O)C1CC(=O)N(C2CCCC2)C1 (centres undefined) | 536 | -6.8% (inactive) | 1.5% (inactive) | 103 | 11.6% (inactive) | 118 | -0.495 (inactive) | -1.6e-05 (inactive) | 0.00627 (inactive) | 15.9% (inactive) | 18.9% (inactive)
O=C(c1ccncc1)N1CCN(C(=O)c2cccs2)CC1 | 454 | -3.3% (inactive) | 1.6% (inactive) | 110 | 0.5% (inactive) | 106 | -0.459 (inactive) | -3e-05 (inactive) | 0.00631 (inactive) | 12.1% (inactive) | 14.2% (inactive)
Cc1cc(C(=O)NCc2cccnc2)n(-c2ccccc2)n1 | 613 | -0.9% (inactive) | -20.8% (inactive) | 103 | -82.8% (inactive) | 127 | -0.546 (inactive) | -1.4e-05 (inactive) | 0.00657 (inactive) | -0.216% (inactive) | 8.35% (inactive)
CCCn1c(C)nc2c(c1=O)c1nc3ccccc3nc1n2CCc1ccccc1 | 470 | -3.1% (inactive) | 6.9% (inactive) | 100 | -102% (inactive) | 222 | -0.303 (inactive) | 2.6e-05 (inactive) | 0.00428 (inactive) | 3.36% (inactive) | 0.543% (inactive)
CC(=O)Nc1cc(N2C(=O)CCC2=O)ccc1Cl | 498 | 3.5% (inactive) | 12.7% (inactive) | 98.5 | 10.7% (inactive) | 110 | -0.509 (inactive) | 2.5e-05 (inactive) | 0.00539 (inactive) | 23% (inactive) | 20.8% (inactive)
COC(=O)c1sc(S(=O)(=O)NCc2cccs2)c(C(=O)OC)c1C | 608 | -16.4% (inactive) | 0.4% (inactive) | 85.3 | 12.1% (inactive) | 101 | -0.452 (inactive) | -3.4e-06 (inactive) | 0.00602 (inactive) | -0.645% (inactive) | 30.7% (inactive)
CCn1c(SCC(=O)C(C)(C)C)nnc1-c1cnccn1 | 581 | 6.5% (inactive) | 9.1% (inactive) | 98.5 | -27.3% (inactive) | 100 | -0.51 (inactive) | -6.4e-06 (inactive) | 0.00526 (inactive) | 2.48% (inactive) | 1.65% (inactive)
Cc1cccc(OCCNC(=O)c2ncn[nH]2)c1 | 228 | 4.2% (inactive) | 1.8% (inactive) | 100 | -263% (inactive) | 144 | -0.443 (inactive) | -1.6e-05 (inactive) | 0.00209 (inactive) | 5.98% (inactive) | 32.3% (inactive)
O=C(Nc1cnn(Cc2ccc(F)cc2)c1)c1cnccn1 | 582 | -17% (inactive) | -7.5% (inactive) | 109 | -94.9% (inactive) | 120 | -0.504 (inactive) | -4.3e-05 (inactive) | 0.00522 (inactive) | 4.25% (inactive) | 8.05% (inactive)
Cc1cccc(N2CCN(C(=O)c3cc4ccccc4oc3=O)CC2)c1C | 712 | -2.8% (inactive) | -28.9% (inactive) | 93.7 | -22.9% (inactive) | 117 | -0.565 (inactive) | -2.1e-05 (inactive) | 0.00624 (inactive) | -10.3% (inactive) | -10.8% (inactive)
CCOc1ccccc1NC(=O)CCSc1nc2n[nH]c(C)c2c(=N)n1-c1ccccc1Cl | 621 | -10.2% (inactive) | -22.3% (inactive) | 77.9 | 30.1% (inactive) | 62.2 | -0.417 (inactive) | -4.1e-05 (inactive) | 0.00336 (inactive) | 3.64% (inactive) | 5.23% (inactive)
COc1ccc(S(=O)(=O)Nc2cc(C)on2)cc1OC | 455 | 6.5% (inactive) | -7.8% (inactive) | 109 | -171% (inactive) | 136 | -0.523 (inactive) | 9.2e-06 (inactive) | 0.00556 (inactive) | 7.69% (inactive) | 12.8% (inactive)
COc1ccc(-c2nc3cc(NC(=O)Cc4ccc(OC)c(OC)c4)ccc3o2)cc1 | 581 | -25.3% (inactive) | -10.5% (inactive) | 88.5 | -13.5% (inactive) | 114 | -0.468 (inactive) | -4.6e-05 (inactive) | 0.00505 (inactive) | -9.84% (inactive) | -114% (inactive)
N#CC1=C(SCC(=O)NC2CCCCC2)NC(=O)CC1c1ccco1 (centres undefined) | 709 | -7.8% (inactive) | -1.4% (inactive) | 62 | -10.6% (inactive) | 102 | -0.525 (inactive) | -5.1e-05 (inactive) | 0.00537 (inactive) | 10.9% (inactive) | 14% (inactive)
